Assay outcomes: PubChem BioAssay, National Center for Advancing Translational Sciences (NCATS)
An excerpt weighted towards active compounds, which were near 13% of everything screened.
Lassa entry inh: Lassa virus entry inhibition | Lassa virus pseudotype entry inhibition, cell reporter | Potency, µM (top dose mostly 37.9 µM), without a hit: at the highest dose activity change, negative = inhibition, actives largely listed as inhibitors | 1.2% of 300,000 active | AID 540256; calls by dose curve; tested in HEK293 cells; also: potency is read from the fitted curve at half-maximal effect; % is scaled to controls: 0 for no effect and ±100 for the full control effect; nearly all actives have a fitted effect of over 50% in size
Cycloheximide cs: counter-screen for Shiga toxin inhibitors: cycloheximide protein synthesis inhibition; cell reporter, cycloheximide protein synthesis inhibition counterscreen; max response, %; 12% of 300,000 active; in the data active = max response mostly above about 13%, no sharp cut-off; inactive = mostly below about 14%; also: read at 38.3 µM for the half of the compounds with a filed dose; 0% is about no effect
HCV inhibitor: blocks hepatitis C virus; Huh7.5.1 HCVcc-Cre infection, luciferase reporter, 44 h; Potency, µM (highest dose often 41.8 µM), without a hit: at the top dose activity change, negative = inhibition, usual class: inhibitors; 3.4% of 340,000 active; active = well fitted inhibition curve with a large enough effect; inconclusive = small, poorly fitted or top-dose-only effect, or another doubt; inactive = no such curve, though single readings can be large or run the other way; also: potency is read from the fitted curve at half-maximal effect; % is scaled to controls: 0 for no effect and ±100 for the full control effect
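Whole-lifecycle infectious HCVcc-Cre system; cells 1,000/well, compound then virus (~0.5 moi) added 4 h after plating, 44 h culture. Luciferase read 15 sec following 15 min substrate incubation, room temp.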
Shiga toxin inh: Shiga toxin inhibition. Vero cells, Shiga toxin protein synthesis inhibition reporter. inhibition, % at 38.7 µM. 9.2% of 290,000 active. AID 2315; in the data active = inhibition mostly above about 28%, no sharp cut-off; inactive = mostly below about 43%; also: 0% is about no effect
Marburg entry inh: inhibitors of Marburg virus binding or cell entry; Potency, µM (doses to about 37.8 µM), for inactives: at the highest dose activity change, negative = inhibition, actives largely listed as inhibitors; AID 540276; Marburg virus pseudotyped entry inhibition, cell reporter; 1.8% of 300,000 active; calls by dose curve; tested in HEK293 cells; also: potency is read from the fitted curve at half-maximal effect; % is scaled to controls: 0 for no effect and ±100 for the full control effect
FMDV inh: foot and mouth disease virus antiviral activity; AID 1159524; 1.2% of 410,000 active; Potency, µM (top dose mostly 57.9 µM), for the others: top-dose activity change, negative = inhibition, hits mostly inhibitors; FMDV antiviral cell-based qHTS; calls by dose curve; tested in HEK293T cells; also: read-out not given here; potency is read from the fitted curve at half-maximal effect; % is scaled to controls: 0 for no effect and ±100 for the full control effect; nearly all actives have a fitted effect of over 45% in size
Numbers without * were called inactive; u = inconclusive; x = no result shown; [ ] = dose if it differs, or a comment.

SMILES | Lassa entry inh | Cycloheximide cs | HCV inhibitor | Shiga toxin inh | Marburg entry inh | FMDV inh
Nc1cc(C(F)(F)F)ccc1Nc1ccccc1 | x | 28* | -1% | 77* | x | 24%
COc1ccc(NC(=O)c2cc(-c3ccc(C)cc3)on2)cc1OC | 6% | 0 | 1% | -14 | -1% | 3%
CCCN=C(N)/C(C(=O)OCC)=C(\O)c1ccc(OC)cc1 | -16% | 8 | 7% | 4 | 1% | 17%
CCOc1ccc(N2C(=O)c3cccnc3C2Nc2ccc(F)cc2)cc1 (stereo not given) | -11% | 6 | 1% | 11 | 0% | 103%
COC(=O)[C@@H]1CCCN1C(=O)CCc1nnc(C2CCCCC2)o1 | 4%[46.1 µM] | 14* | 10% | 16* | u | 22%
CC1(c2ccc(Cl)cc2)NC(=S)N2C1NC(=S)N2c1ccccc1 (stereo not given) | -8% | 2 | 4% | -3 | -3%[46.1 µM] | 51%
c1coc(CNc2c3c(nc4ncnn24)CCCC3)c1 | 7% | 9 | -26% | 10 | -8%[46.1 µM] | -22%
COc1ccc2cc(C(=O)/C=C/c3cc(OC)c(OC)c(OC)c3)ccc2c1 | -30%[46.1 µM] | 17 | u | 12 | u | -10%
Oc1ccccc1-c1cc(C(F)(F)C(F)F)[nH]n1 | -12% | 22* | u | 28* | u | x
O=C(Nc1ccc(C(=O)N2CCN(c3ccc(F)cc3)CC2)cc1)c1nsc2ccccc12 | 1%[46.1 µM] | x | x | x | x | 19%
COc1ccc(C2c3ccc4ccccc4c3Oc3ncn(Cc4ccco4)c(=N)c32)cc1OC (stereo not given) | u | -3 | u | -9 | u | -40%
Cn1c(-c2cccs2)nc2ccccc21 | 6% | 35* | 18% | 125* | u | 49%
C=CCC[C@@H](Cc1ccc(F)cc1)C(=O)OC[C@H]1CCCN1C(=O)[C@@H](CC=C)CC(=O)N[C@H](CO)Cc1ccccc1 | x | x | 6% | x | x | u
Cc1nn(CC(O)c2ccccc2)c(C)c1Br (stereo not given) | 14% | 13 | -17% | -11 | 3% | 23%
CCOC(=O)C1CCCN(c2ncnc3c2cnn3-c2ccc(Cl)cc2)C1 (stereo not given) | u | 17* | u | 24 | u | u
Nc1ccc(-c2ccc3ccccc3n2)cc1 | u | 25* | x | 71* | 6.3µM* | x
O=C(Nc1cccc(S(=O)(=O)N2CCCCC2)c1)C1COc2ccccc2O1 (stereo not given) | x | x | 10µM* | x | x | -22%
CN1/C(=C/c2cc[n+](C)c3ccccc23)C=Cc2ccccc21 | u | 2 | u | -11 | 4µM* | 14µM*
O=C(NCc1ccccc1)c1nc2ccccc2s1 | -21% | 23* | -1% | 37 | -1% | 36%
COc1cc(OC)cc(C(=O)/C=C2\Sc3ccccc3N2C)c1 | 15%[46.1 µM] | 41* | 6% | 42* | 2%[46.1 µM] | 18%
COc1ccc(C(=O)NCC2CCCN2S(=O)(=O)c2ccccc2)cc1OC (stereo not given) | x | x | x | x | x | -18%
Cc1ccc(NC(=O)N(C)C)cc1Cl | x | 11* | x | 14 | x | x
CN(C)CCN(C(=O)c1ccc2ccccc2c1)c1nc2ccc(Br)cc2s1 | x | 16* | 9% | 44 | x | -1%
Cc1cccc(NC(=O)c2ccc3c(Cl)c4c(nc3c2)CCCC4)n1 | x | 23 | u | 31 | x | -19%
CC(C)CNC(=O)CSc1nc(-c2cccs2)cc(C(F)(F)F)n1 | u | -2 | -28% | 11 | -26%[46.1 µM] | u
SMILES | Lassa entry inh | Cycloheximide cs | HCV inhibitor | Shiga toxin inh | Marburg entry inh | FMDV inh
Cn1c(=O)c2c(nc(N/N=C/c3ccc(OC(=O)c4ccco4)cc3)n2Cc2ccccc2)n(C)c1=O | 10µM* | -5 | u | 6 | u | 13µM*
NC(N)=NCCC[C@H](NC(=O)c1ccccc1)C(=O)Nc1ccc([N+](=O)[O-])cc1 | x | -7 | x | -6 | x | x
NNC(=O)CSc1cccc2cccnc12 | u | -2 | 27% | -3 | 11% | -3%
O=C(N/N=C1\C2CN3CCN(C2)CC1(c1ccccc1)C3)c1ccc(F)cc1 | 28% | 23* | -8% | 0 | -3%[46.1 µM] | 5%
COCCCN1C(=O)c2ccc(C(=O)Nc3ccc(OC)cc3)cc2C1=O | u | 15* | 17% | 38 | 2% | 28%
Fc1ccccc1-c1nc(-c2ccc(-c3nn[nH]n3)cc2)no1 | x | x | x | x | x | 45%
O=C(CNC(=O)c1ccccc1F)OCc1csc(-c2ccccc2)n1 | 6% | 18* | 9% | 31 | u | 30%
